The full list was thinned out, with hits kept by preference.
LmPK inh – LmPK (Leishmania mexicana) enzyme inhibition; Potency, µM (highest dose often 57.5 µM), actives largely listed as inhibitors; AID 1721; 0.37% of 290,000 active; purified LmPK, Kinase-Glo ATP luminescence, 1 h
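Kinase-Glo luminescence read after 1 h RT reaction of 0.1 nM LmPK with 0.5 mM PEP and 0.1 mM ADP. Activity scaled between uninhibited and enzyme-free controls.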
Giardia FBPA inh-1 – Giardia lamblia aldolase inhibition; purified Giardia FBPA; Potency, µM (titrated, usually from 59.6 µM), actives largely listed as inhibitors; 0.71% of 290,000 active; AID 2451; further: nearly all actives have a fitted effect of over 55% in size
Target sequence (A8B2U2 whole entry, looked up): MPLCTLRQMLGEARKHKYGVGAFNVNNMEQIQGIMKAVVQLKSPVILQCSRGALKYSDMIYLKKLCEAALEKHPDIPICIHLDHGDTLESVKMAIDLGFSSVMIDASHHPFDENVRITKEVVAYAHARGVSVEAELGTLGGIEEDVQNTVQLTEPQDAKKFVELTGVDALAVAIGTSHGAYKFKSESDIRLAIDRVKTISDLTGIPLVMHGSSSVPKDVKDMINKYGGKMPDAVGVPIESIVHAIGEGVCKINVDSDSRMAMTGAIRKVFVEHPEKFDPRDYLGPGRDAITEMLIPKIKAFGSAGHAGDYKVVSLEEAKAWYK
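40 nM FBPA preincubated 10 min at RT with compound (up to 57.5 uM final), then substrate plus GAPDH/TPI/NAD/arsenate coupling and diaphorase/resazurin added. Fluorescence read after 20 min at RT, 525/598 nm.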
Shiga inhibitor – Shiga toxin inhibition | inhibition, % at 38.7 µM | 9.2% of 290,000 active | Vero cells, Shiga toxin protein synthesis inhibition reporter | AID 2315; in the data active means inhibition mostly above about 28%, no sharp cut-off; inactive means mostly below about 43%
TbPYK inhibitor – T. brucei pyruvate kinase inhibition | Potency, µM (top dose mostly 76.8 µM), most hits filed as inhibitors | 0.12% of 410,000 active | TbPYK enzyme, Kinase-Glo Plus ATP luminescence, 45 min | Q57TT1; further: nearly all actives have a fitted effect of over 50% in size
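Activity of T. brucei pyruvate kinase was followed by Kinase-Glo Plus luminescence after the enzyme reacted 45 min at room temperature with 130 uM ADP (final) and substrate. Test compounds were added before ADP at multiple concentrations.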
RE007 growth inh – less growth of the S. pombe RE007 Vpr strain; Potency, µM (doses to about 92.2 µM), actives largely listed as inhibitors; S. pombe RE007 Vpr strain, BacTiter-Glo ATP luminescence, 24 h; AID 651644; 0.21% of 360,000 active; active means well fitted falling curve with a large enough effect; inconclusive means small, poorly fitted or top-dose-only effect; inactive means no such curve, though single readings can be large or run the other way; further: nearly all actives have a fitted effect of over 50% in size
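Fission yeast strain RE007, carrying one chromosomally integrated HIV-1 vpr copy, was seeded at OD 0.01 in PMG+AL medium with 23 nL pinned compound. After 24 h at 30 °C and 99% humidity, viability was read by BacTiter-Glo luminescence.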
Cycloheximide cs – counter-screen hit for Shiga toxin inhibitors, cycloheximide; cell reporter, cycloheximide protein synthesis inhibition counterscreen; max response, %; 12% of 300,000 active; AID 2314; in the data active means max response mostly above about 13%, no sharp cut-off; inactive means mostly below about 14%; further: read at 38.3 µM for the half of the compounds with a filed dose
Giardia growth – blocks growth of Giardia lamblia trophozoites; shares compounds with Giardia FBPA inh-1; Giardia lamblia trophozoite growth inhibition; Potency, µM (top dose mostly 57.5 µM), actives largely listed as inhibitors; 5% of 1,500 active; AID 2785;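 further: trophozoites exposed to compound for 48 h at 37 °C; nearly all actives have a fitted effect of over 70% in size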
Mammal cell tox – mammalian cytotoxicity of Giardia aldolase inhibitor hits; shares compounds with Giardia FBPA inh-1; mammalian cell viability counter-screen, qHTS; Potency, µM (top dose mostly 57.5 µM), hits mostly inhibitors; 4% of 1,500 active; AID 2786;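 further: Chinese hamster ovary cells used as mammalian cytotoxicity surrogate; viability measured as cellular ATP by luminescence; compound exposure lasted 48 h before reading; nearly all actives have a fitted effect of over 60% in size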
Giardia FBPA inh-2 – confirmation of Giardia fructose-bisphosphate aldolase inhibitors; shares compounds with Giardia FBPA inh-1; purified Giardia aldolase enzyme activity, qHTS; Potency, µM (series often up to 57.5 µM), most hits filed as inhibitors; 5% of 1,500 active; further: nearly all actives have a fitted effect of over 45% in size
Rabbit aldolase – blocks rabbit muscle aldolase in Giardia aldolase selectivity test; shares compounds with Giardia FBPA inh-1; 4% of 1,500 active; Potency, µM (doses to about 57.5 µM), hits mostly inhibitors; Rabbit muscle FBPA enzyme inhibition, selectivity counter-screen; further: nearly all actives have a fitted effect of over 60% in size
Target sequence (P00883 whole entry, looked up): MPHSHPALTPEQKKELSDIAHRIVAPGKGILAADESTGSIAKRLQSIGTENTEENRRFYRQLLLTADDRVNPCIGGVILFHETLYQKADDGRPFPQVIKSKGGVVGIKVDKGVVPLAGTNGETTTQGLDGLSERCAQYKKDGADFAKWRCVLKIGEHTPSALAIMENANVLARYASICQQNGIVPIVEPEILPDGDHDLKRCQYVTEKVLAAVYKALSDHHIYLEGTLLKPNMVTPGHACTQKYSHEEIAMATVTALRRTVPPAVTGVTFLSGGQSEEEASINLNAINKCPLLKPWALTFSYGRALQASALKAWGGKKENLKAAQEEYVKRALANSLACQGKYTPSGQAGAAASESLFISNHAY
GAPDH coupling – counter-screen for Giardia aldolase inhibitors: GAPDH coupling enzyme; GAPDH coupling enzyme counterscreen, biochemical, qHTS; Potency, µM (series often up to 57.5 µM), most hits filed as inhibitors; shares compounds with Giardia FBPA inh-1; 6% of 1,500 active; AID 2795; further: nearly all actives have a fitted effect of over 55% in size
Hits are given with their value; – = inactive; ? = inconclusive; · = no result given; [ ] = dose if it differs, or a comment. Unless noted, the call rests on the fitted dose curve; in most records, active means well fitted curve in the direction sought with a large enough effect; inconclusive means small, poorly fitted or top-dose-only effect, or another doubt; inactive means no such curve, though single readings can be large; an effect the other way counts as inactive or inconclusive.

SMILES | LmPK inh | Giardia FBPA inh-1 | Shiga inhibitor | TbPYK inhibitor | RE007 growth inh | Cycloheximide cs | Giardia growth | Mammal cell tox | Giardia FBPA inh-2 | Rabbit aldolase | GAPDH coupling
CNC(=S)N(C)CCc1cc2c(c(OC)c1C=C1C(=O)NC(=O)NC1=O)OCO2 | – | 7.1µM | – | – | – | – | – | – | – | – | –
CCOC(=O)CCc1c(C)nc(-n2[nH]c(C)c(CCO)c2=O)[nH]c1=O | – | 14µM | – | – | – | – | –[10.4 µM] | – | – | – | –
Cc1ccc2oc(=O)c(/C=C(\O)c3ccco3)nc2c1 | – | 20µM | – | – | – | 17 | – | – | – | – | –
COc1ccc2oc(C(=O)NN3C(C)CCCC3C)c(C)c2c1 (configuration not stated) | – | – | – | – | – | – | · | · | · | · | ·
C/C(=N\NC(=O)c1cccc([N+](=O)[O-])c1)c1ccncc1 | – | – | – | – | – | – | · | · | · | · | ·
COc1ccc(S(=O)(=O)NNC(N)=S)cc1 | – | 10µM | – | – | – | – | – | – | – | – | –
CSc1ccccc1NC(=O)CN(C)Cc1cccc(Cl)c1 | – | 22µM | – | – | – | – | – | – | – | – | –
Cc1cc(NC(=O)c2sccc2C)n(-c2nc3ccccc3[nH]2)n1 | – | 16µM | – | – | – | – | ? | ? | – | – | –
Cc1ccccc1-c1nnc(CN2CCN(c3cc(Cl)ccc3C)CC2)o1 | · | · | · | – | · | · | · | · | · | · | ·
O=C(NCC(O)CN1CCOCC1)c1ccc([N+](=O)[O-])cc1 (configuration not stated) | – | – | – | – | – | – | · | · | · | · | ·
CCNC(=S)NS(=O)(=O)c1ccccc1 | – | 7.9µM | – | – | – | – | – | – | – | – | –
CCCN1CCN(CC(=O)Nc2nncs2)CC1 | – | 4.5µM | – | – | – | – | – | – | – | – | –
CCOC(=O)C1=CNS(=O)(=O)NC1CCc1ccccc1 (configuration not stated) | · | · | · | – | – | · | · | · | · | · | ·
O=C(COC(=O)/C=C/c1ccc2c(c1)OCO2)Nc1ccc(S(=O)(=O)N2CCCC2)cc1 | – | – | – | – | – | – | · | · | · | · | ·
Cc1cc(=O)n(CC(=O)N2CCCc3ccccc32)c2c1c(C)nn2-c1cccc(F)c1 | · | · | · | – | · | · | · | · | · | · | ·
COc1ccc(CCNCc2cc(C)n(-c3ccc(OC)cc3)c2C)cc1 | – | 14µM | – | – | – | – | –[10.4 µM] | – | – | – | –
Cc1ccccc1Oc1ccccc1N | – | – | – | – | – | – | · | · | · | · | ·
Cc1cc(N)ccc1-n1nc2ccccc2n1 | · | · | · | – | ? | · | · | · | · | · | ·
COc1ccc(S(=O)(=O)NCCc2csc3nc(-c4ccc(OC)c(OC)c4)nn23)cc1C | · | · | · | – | · | · | · | · | · | · | ·
CCOC(=O)CSc1nnc(NC(=O)c2ccco2)s1 | – | – | – | – | – | – | · | · | · | · | ·
O=C(Cc1ccc(Cl)cc1)NNC(=O)C(=O)NC1CCCCC1 | · | · | · | – | – | · | · | · | · | · | ·
Cc1cccc2c(N)c3c(nc12)N(C)CC3 | – | 16µM | – | – | · | – | ? | – | – | – | –
CN1C(=O)/C(=C/C=C/c2ccco2)C(=O)NC1=S | – | 16µM | – | – | – | – | – | – | – | – | –
CCNC(=S)NNc1ccccc1 | – | 11µM | – | – | ? | – | –[10.4 µM] | – | – | – | –
C=CC[C@@H]1C=C[C@@H](O/N=C\[C@@H](OC)[C@H](C)/C=C\CC(=O)OC)[C@@H](CO)O1 | · | –[12.9 µM] | · | · | · | · | · | · | · | · | ·
SMILES | LmPK inh | Giardia FBPA inh-1 | Shiga inhibitor | TbPYK inhibitor | RE007 growth inh | Cycloheximide cs | Giardia growth | Mammal cell tox | Giardia FBPA inh-2 | Rabbit aldolase | GAPDH coupling
CCOC(=O)N1CCN(CC(=O)Nc2nnc(C(F)(F)F)s2)CC1 | – | 5µM | – | – | – | – | ? | – | – | – | –
O=S(=O)(NC(=S)NC1CCCCC1)c1ccc(Cl)cc1 | – | – | – | – | – | – | · | · | · | · | ·
O=C(Cn1c(=O)oc2ccccc21)N1CCCC1 | – | – | – | – | – | – | · | · | · | · | ·
CN(C)CCCNS(=O)(=O)c1ccc(N2CCN(Cc3ccc4c(c3)OCO4)CC2)c([N+](=O)[O-])c1 | – | 14µM | – | – | – | – | – | – | – | – | –
COc1ccc(N2CCN(C(=O)CSc3nnc(C)c(=O)[nH]3)CC2)cc1 | – | 13µM | – | – | – | – | – | – | – | – | –
CN(CC(=O)NCc1ccccc1)Cc1cccc(F)c1 | – | 10µM | – | – | – | – | – | – | – | – | –
CCc1nnc(NC(=O)CN2CCN(CC)CC2)s1 | – | 3.5µM | – | – | – | – | –[10.4 µM] | – | – | – | –
CCC1C(=O)C[C@H]2CCN3C(=O)CCCC1C23 (some centres not stated) | · | – | – | – | – | – | · | · | · | · | ·
CCn1c(O)c(C(c2ccccn2)c2c(O)n(CC)c(=S)[nH]c2=O)c(=O)[nH]c1=S | – | 18µM | – | – | – | – | –[10.4 µM] | – | – | – | –
Cc1nc2ccc(NS(=O)(=O)c3ccc(F)c(F)c3)cc2s1 | · | · | · | – | – | · | · | · | · | · | ·
O=C(NCSc1ccncn1)c1ccccc1 | – | 16µM | – | – | – | – | –[10.4 µM] | – | – | – | –
CCN1CCN(CC(=O)Nc2nc3ccccc3s2)CC1 | – | 10µM | – | – | – | – | – | – | – | – | –
C=CCNC(=S)N1CCN(Cc2ccc3c(c2)OCO3)CC1 | – | 7.1µM | · | – | – | – | – | – | – | – | –
O=c1[nH]c(=S)[nH]c(O)c1C(c1ccccn1)c1c(O)[nH]c(=S)[nH]c1=O | – | 16µM | – | – | – | – | –[10.4 µM] | – | – | – | –
Cc1nc2cnc(N3CCN(C)CC3)nc2n(C)c1=O | · | – | · | · | · | · | · | · | · | · | ·
NC(=S)Nc1nc2ccccc2s1 | – | 5.6µM | 64 | – | – | 38 | – | ? | – | – | –
